# According to PubChem BioAssay (NCI):
# “And” between values parts separate entries of the source, which are not always exact repeats. Identical values can stand only once. About 83,000 compounds went through this panel and 20% of them were active in at least one assay; those are over-represented in the sample as a whole.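 Values shown are percent growth following 48 h exposure of cells in 96-well plates to a single concentration of compound; below 10 was considered active.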 The source made the active and inactive calls.
# Tests used:
# Assay in all cases: NCI-60 one-dose screen, 48 h (100 = growth as untreated, 0 = no growth, -100 = all killed)
# Conditions in all cases: 10 µM unless noted
# NCI-H23 lung = test system: NCI-H23 lung
# NCI-H226 lung = test system: NCI-H226 lung
# NCI-H322M lung = test system: NCI-H322M lung
# HOP-62 NSCLC = test system: HOP-62 NSCLC
# NCI-H460 lung = test system: NCI-H460 lung
# NCI-H522 lung = test system: NCI-H522 lung
# A549/ATCC NSCLC = test system: A549/ATCC NSCLC
# 786-0 renal = test system: 786-0 renal
# COLO 205 colon = test system: COLO 205 colon
# DU-145 prostate = test system: DU-145 prostate
# K-562 leukemia = test system: K-562 leukemia
# MALME-3M melanoma = test system: MALME-3M melanoma
# MDA-MB-231 breast = test system: MDA-MB-231 breast
# RXF 393 renal = test system: RXF 393 renal
# SF-268 CNS = test system: SF-268 CNS
# SF-539 CNS = test system: SF-539 CNS
# UACC-257 melanoma = test system: UACC-257 melanoma
# M14 melanoma = test system: M14 melanoma
# SF-295 CNS = test system: SF-295 CNS
# HOP-92 NSCLC = test system: HOP-92 NSCLC
SMILES,growth (NCI-H23 lung),growth (NCI-H226 lung),growth (NCI-H322M lung),growth (HOP-62 NSCLC),growth (NCI-H460 lung),growth (NCI-H522 lung),growth (A549/ATCC NSCLC),growth (786-0 renal),growth (COLO 205 colon),growth (DU-145 prostate),growth (K-562 leukemia),growth (MALME-3M melanoma),growth (MDA-MB-231 breast),growth (RXF 393 renal),growth (SF-268 CNS),growth (SF-539 CNS),growth (UACC-257 melanoma),growth (M14 melanoma),growth (SF-295 CNS),growth (HOP-92 NSCLC)
CCOC(=O)c1sc(N)nc1-c1ccccc1,101% (inactive),98.7% (inactive),97% (inactive),87.9% (inactive),104% (inactive),95.5% (inactive),101% (inactive),95.1% (inactive),102% (inactive),113% (inactive),96% (inactive),120% (inactive),117% (inactive),102% (inactive),108% (inactive),88.4% (inactive),98.1% (inactive),99.7% (inactive),–,–
CCN(CC)CCNc1cc(-c2cccc(OC(F)(F)F)c2)nc2ccc(N3CCCC3)cc12,65.9% (inactive) and -7.71% (active) and 34.2% (inactive),74.3% (inactive) and 47.8% (inactive) and 63.7% (inactive),29.2% (inactive) and 18.9% (inactive) and 58.3% (inactive),51.6% (inactive) and 3.4% (active) and 34.8% (inactive),27.2% (inactive) and 0.777% (active) and 11.8% (inactive),–,–,-59.9% (active) and 1.27% (active) and 21.2% (inactive),32.5% (inactive) and -76.5% (active) and -46.9% (active),60.6% (inactive) and 19% (inactive) and 45.4% (inactive),-23% (active) and -25.5% (active) and -21% (active),-50.9% (active) and -42.3% (active) and -14.1% (active),0.557% (active) and -6.72% (active) and -8.3% (active),16.3% (inactive) and -15.5% (active) and 34.2% (inactive),61.1% (inactive) and 18.8% (inactive) and 34.5% (inactive),31.6% (inactive) and -38.2% (active) and 56.9% (inactive),62.5% (inactive) and -10.1% (active) and -0.682% (active),-85.8% (active) and -56.6% (active) and -63.5% (active),72% (inactive) and -26.3% (active) and 35.1% (inactive),–
Nc1ccccc1SC1CC(=O)N(c2cccc3ccccc23)C1=O (stereo not given),101% (inactive),83.6% (inactive),97% (inactive),90.5% (inactive),99.3% (inactive),–,–,101% (inactive),105% (inactive),111% (inactive),90.2% (inactive),101% (inactive),91.9% (inactive),93% (inactive),98.1% (inactive),95.6% (inactive),–,105% (inactive),94.7% (inactive),–
CC(/C=N/N1C(=O)c2ccccc2C1=O)c1ccccc1 (stereo not given),108% (inactive),90.6% (inactive),98.1% (inactive),112% (inactive),108% (inactive),104% (inactive),88.3% (inactive),102% (inactive),114% (inactive),115% (inactive),106% (inactive),101% (inactive),108% (inactive),101% (inactive),117% (inactive),106% (inactive),90.5% (inactive),108% (inactive),90.9% (inactive),–
O=C(N/N=C/c1cccc2ccccc12)C1CC1,104% (inactive) and 89.3% (inactive),104% (inactive) and 92.2% (inactive),98.1% (inactive) and 101% (inactive),–,113% (inactive) and 104% (inactive),98.8% (inactive) and 103% (inactive),100% (inactive) and 89.2% (inactive),99.9% (inactive) and 99% (inactive),112% (inactive) and 117% (inactive),128% (inactive) and 120% (inactive),92.3% (inactive) and 114% (inactive),110% (inactive),95.4% (inactive) and 91.3% (inactive),111% (inactive) and 110% (inactive),115% (inactive) and 104% (inactive),111% (inactive) and 102% (inactive),103% (inactive) and 100% (inactive),110% (inactive) and 108% (inactive),118% (inactive) and 92.9% (inactive),97.8% (inactive) and 95.1% (inactive)
Nc1nc(SC/C=C/CCl)c2[nH]cnc2n1,102% (inactive) and 98.1% (inactive),95.8% (inactive) and 131% (inactive),112% (inactive) and 115% (inactive),106% (inactive) and 99.8% (inactive),105% (inactive),95.1% (inactive) and 86.7% (inactive),95.4% (inactive) and 103% (inactive),102% (inactive) and 99.1% (inactive),104% (inactive) and 116% (inactive),110% (inactive),103% (inactive) and 90.7% (inactive),114% (inactive) and 92.3% (inactive),112% (inactive) and 102% (inactive),112% (inactive) and 133% (inactive),104% (inactive) and 107% (inactive),114% (inactive) and 97.5% (inactive),94.7% (inactive) and 102% (inactive),107% (inactive) and 98.9% (inactive),97.2% (inactive) and 112% (inactive),–
O=C(c1ccc(Cl)cc1)C(NCCO)c1ccc(Cl)cc1 (stereo not given),90.7% (inactive) and 90.4% (inactive),93.2% (inactive) and 106% (inactive),86.4% (inactive) and 93.6% (inactive),87.5% (inactive),100% (inactive) and 114% (inactive),92.8% (inactive) and 89.3% (inactive),–,97.8% (inactive) and 93.3% (inactive),112% (inactive) and 122% (inactive),108% (inactive) and 109% (inactive),90.3% (inactive) and 105% (inactive),90.2% (inactive) and 102% (inactive),96.3% (inactive) and 97.8% (inactive),94.9% (inactive) and 108% (inactive),99% (inactive) and 85.8% (inactive),114% (inactive) and 103% (inactive),100% (inactive) and 101% (inactive),101% (inactive) and 104% (inactive),96.8% (inactive) and 103% (inactive),–
CC(O)Cn1cnc2c1c(=O)n(C)c(=O)n2C (stereo not given),96.7% (inactive),102% (inactive),96.6% (inactive),102% (inactive),118% (inactive),–,99.6% (inactive),102% (inactive),–,–,–,110% (inactive),95.5% (inactive),99.3% (inactive),103% (inactive),93.7% (inactive),106% (inactive),104% (inactive),109% (inactive),–
CN(C)CCCN1c2ccccc2Sc2ccc(Cl)cc21,90.4% (inactive) and 112% (inactive) and 111% (inactive),106% (inactive) and 97.5% (inactive) and 92.1% (inactive),77.4% (inactive) and 105% (inactive) and 71% (inactive),77.1% (inactive) and 107% (inactive) and 95.2% (inactive),101% (inactive) and 105% (inactive) and 100% (inactive),72.3% (inactive) and 97.6% (inactive),103% (inactive) and 94.4% (inactive),68% (inactive) and 106% (inactive) and 81.9% (inactive),50.5% (inactive) and 102% (inactive) and 67.9% (inactive),101% (inactive) and 113% (inactive) and 111% (inactive),51.6% (inactive) and 120% (inactive) and 58.2% (inactive),90.2% (inactive) and 111% (inactive) and 76.7% (inactive),67.7% (inactive) and 108% (inactive) and 72.3% (inactive),52% (inactive) and 84.6% (inactive) and 82% (inactive),83% (inactive) and 104% (inactive) and 83.6% (inactive),90.5% (inactive) and 98.8% (inactive) and 88.8% (inactive),78% (inactive) and 106% (inactive) and 115% (inactive),31% (inactive) and 102% (inactive) and 81% (inactive),95.3% (inactive) and 160% (inactive) and 81% (inactive),–
